# From PubChem BioAssay AID652257 (The Scripps Research Institute Molecular Screening Center, 2013)
# Screen size: about 370,000 compounds; about 4,800 (1.3%) were called active. This excerpt belongs to a sample that is enriched for actives. Unmarked numbers belong to inactive results.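 Rule for the calls: active = inhibition above about 21% made by adding two undisclosed values (limit read from the data); inactive = the rest.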
# Molecular target: Protein arginine N-methyltransferase 1 (Homo sapiens) (UniProt Q99873)
# Sequence (Q99873 whole entry, looked up): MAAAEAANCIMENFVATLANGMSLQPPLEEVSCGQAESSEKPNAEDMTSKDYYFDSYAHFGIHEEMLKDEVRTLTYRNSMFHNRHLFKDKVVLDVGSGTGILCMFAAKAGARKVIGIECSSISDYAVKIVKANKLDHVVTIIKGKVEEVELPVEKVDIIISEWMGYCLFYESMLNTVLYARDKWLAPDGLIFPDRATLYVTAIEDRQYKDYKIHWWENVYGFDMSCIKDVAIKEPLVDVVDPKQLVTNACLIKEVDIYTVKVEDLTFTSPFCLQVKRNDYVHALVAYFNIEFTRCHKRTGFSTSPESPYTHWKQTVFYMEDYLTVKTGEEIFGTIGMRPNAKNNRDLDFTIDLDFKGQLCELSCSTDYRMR
# Test: human PRMT1 activity-probe blockers – biochemical, fluorescence polarization, primary screen (AID 652257)
# Conditions: recombinant PRMT1, activity-based probe fluorescence polarization; at 2.79 µM; active compounds read high
row,Structure (SMILES),inhibition
1,Cc1nc(NC(=O)C(C)(C)C)sc1[N+](=O)[O-],-3.06%
2,Cc1nc2ccc(S(=O)(=O)NCC(=O)O)cc2s1,36.9% (active)
3,CCOC(=O)CSc1nnc(CNc2ccc(F)cc2)o1,-0.98%
4,COc1cccc(NC(=O)COC(=O)/C=C/c2ccco2)c1,34.6% (active)
5,Fc1ccc2nc(COCc3nc4ccc(F)cc4[nH]3)[nH]c2c1,-1.38%
6,CCN(CC)CCNS(=O)(=O)c1ccc(/C=C/C(=O)O)cc1,4.48%
7,COc1ccccc1C(=O)CSc1nnc(-c2ccccn2)n1-c1ccccc1,-1.16%
8,CCC(=O)c1c(CC)c2n3c1=CC[C@H]3CC(Br)C=2 (some centres undefined),0.28%
9,CC(=O)Nc1cc(-c2ccccc2N(C)C)cn2c(-c3ccc(F)c(Cl)c3)cnc12,49.4% (active)
10,CN1c2ccc(C=O)c3c(C=O)ccc(c23)N(C)C1(C)C,68.8% (active)
11,COCCNC(=O)Nc1ccc2nc(-c3ccco3)c(-c3ccco3)nc2c1,88.9% (active)
12,CC1(c2ccccc2Cl)NC(=O)N(CC(=O)NC(=O)NCc2ccco2)C1=O (centres undefined),5.3%
13,O=C(C1CCN(S(=O)(=O)c2ccccc2)CC1)N1CCN(C2CCCCC2)CC1,-0.34%
14,O=C(OCC(O)C(O)COC(=O)c1ccccc1)c1ccccc1 (centres undefined),1.36%
15,CCc1c(C)nc(N)n2c(SCC(=O)NC3CCCCC3)nnc12,-2.99%
16,COc1ccc(N/N=C2/CCCCC2=O)cc1,32.7% (active)
17,Cc1ccn(C(CC(=O)c2ccc(Br)cc2)C(=O)O)n1 (centres undefined),23.6% (active)
18,O=C(NCCc1c[nH]c2ccccc12)OCc1cn(-c2c(F)cccc2F)nn1,0.52%
19,CCOC(=O)/C=C/C(=O)OCC(=O)NC(c1ccccc1)c1ccccc1,8.52%
20,COc1cccc2c1C(=O)c1c(O)c3c(c(O)c1C2=O)CC(O)(C(C)=NNC(=O)c1ccc(Cl)c(Cl)c1)CC3OC1CC(N)C(O)C(C)O1 (centres undefined),179% (active)
21,Cc1c(NS(=O)(=O)c2cccc(C(=O)Nc3ccc(SC(F)F)cc3)c2)c(=O)n(-c2ccccc2)n1C,21.1% (active)
22,O=C(c1ccncc1)N1CC[C@H]2[C@H](CCCN2Cc2ccc(F)cc2)C1,0.01%
23,Cc1ccc(S(=O)(=O)C2(S(=O)(=O)c3ccc(C)cc3)CCCC2)cc1,1.95%
24,COc1ccc2c(c1)CN1CN(CCc3ccccc3)S(=O)(=O)CC21 (centres undefined),-7.45%

row,Structure (SMILES),inhibition
1,CN(C)S(=O)(=O)c1ccc(N/C=C(\[N+](=O)[O-])S(=O)(=O)c2ccccc2)cc1,1.43%
2,COc1ccc(-c2cc3c(c4c2ccn4C)C2CCC3C2)cn1 (centres undefined),32.2% (active)
3,O=C(Nc1cc(Cl)cc(Cl)c1)OCCN1CCCC12CCC(c1ccccc1)CC2 (centres undefined),-4.6%
4,Cc1c(NC(=O)/C=C/C(=O)O)cccc1[N+](=O)[O-],70.3% (active)
5,Cc1cc(C)nc(NC(=S)N2CCN(c3ccc(C(F)(F)F)cn3)CC2)c1,7.93%
6,O=C(Nc1ccccc1)c1nnsc1S(=O)(=O)c1ccc(Cl)cc1,89.9% (active)
7,CCC(C(=O)NCc1cccnc1)n1nc(C)c2sc3ccccc3c2c1=O (centres undefined),3.72%
8,COc1cc(Cl)cc(C2NC(=O)NC(C)=C2C(=O)NCc2ccccc2)c1O (centres undefined),0.85%
9,Cc1cccc(NC(=O)c2nc(S(=O)(=O)Cc3ccccc3)ncc2Cl)c1,31.1% (active)
10,Cc1cc(Br)cn2c(Cc3cccc(F)c3)c(-c3cccc(Br)c3)nc12,-2.69%
11,O=C(CN1CCN(S(=O)(=O)c2cc(Cl)ccc2Cl)CC1)c1ccc(O)c(O)c1,18.9%
12,Cc1ccc(CN2CCCCC(NC(=O)C3CCCCC3)C2=O)cc1 (centres undefined),-3.29%
13,CCc1c(C)c2ccc(OC3CCCCC3=O)cc2oc1=O (centres undefined),-0.12%
14,CC1CN(CC(=O)NC(C)c2ccccc2)CC(C)O1 (centres undefined),0.73%
15,Cc1cc(C)c(/C=C2\C(=O)Nc3ccccc32)[nH]1,64.8% (active)
16,Cc1ccc(-c2nn(-c3cccc(F)c3)cc2CNCCc2ccncc2)o1,-2.78%
17,O=S(=O)(c1ccc2c(c1)OCCO2)N1CCc2ccccc21,-3.53%
18,CCn1c(CSCc2c(Cl)cccc2Cl)n[nH]c1=S,-0.4%
19,CCCNC(=O)NCc1ccc(N2CCCC2=O)cc1,0.33%
20,O=C(O)/C=C/C(=O)NNc1ccc([N+](=O)[O-])cc1,59% (active)
21,COC(=O)C1CN(CCc2ccccc2)CCS(=O)(=O)N1Cc1cccc(Cl)c1 (centres undefined),4.71%
22,COc1ccc2c(c1)N(C)/C(=C1/SC(=S)N(NC(C)=O)C1=O)S2,-3.82%
23,COc1ccc(OCC(=O)OCCN(C)C)cc1,-3.78%
24,CN(C(=O)c1cccc(NC(=O)Cc2cccc([N+](=O)[O-])c2)c1)C1CCCCC1,-0.61%

row,Structure (SMILES),inhibition
1,Nc1scc[n+]1Cc1cccc2cccnc12,-6.71%
2,O=C(/C=C/c1ccc([N+](=O)[O-])o1)NNC(=O)c1ccc(F)cc1,5.67%
3,Cc1cc(NC(=O)COC(=O)/C=C/c2ccc(C)o2)no1,5.65%
4,O=C(CCN1C(=O)c2ccccc2C1=O)NCCCn1ccnc1,1.79%
5,COc1ccc(C(=O)Nc2c(Cl)cc(Cl)cc2C(=O)N2CCC(C)CC2)cc1,1.04%
6,O=C(O)C1CCN(S(=O)(=O)N2CCOCC2)CC1,0.67%
7,CN(CCO)c1cccc2c1S(=O)(=O)N(Cc1cn(Cc3ccc(C(F)(F)F)cc3)nn1)Cc1ccccc1O2,4.68%
8,C=C(C)CNC(=S)/N=c1\scc(C)n1CC,2.72%
9,O=C1Nc2ccccc2OC1CC(=O)N1CCCCCCC1 (centres undefined),1.11%
10,O=C(COC(=O)c1ccc2ncsc2c1)Nc1ccc(Cl)cc1,14.3%
11,CCN(C(=O)CSc1cccc[n+]1[O-])c1ccccc1,-2.83%
12,Cc1cccc(NC(=O)c2cc3c(C)nn(-c4ccccc4)c3s2)c1,-4.86%
13,O=C1CCC/C(=N\NC(=O)NC2CCCCC2)C1,0.8%
14,COc1ccc(C)cc1NC(=S)Nc1ccccc1SC,1.24%
15,CC(=O)Nc1nc2ncccn2c1-c1ccc(C(F)(F)F)cc1,5.51%
16,CCCCOCCCNC(=O)C[C@H]1C[C@@]2(C(=O)OC)C(=C[C@H](COCc3ccccc3)O[C@@H]2C)N(Cc2cccc3ccccc23)C1=O,-1.04%
17,CCOC(=O)C(=O)N(Cc1ccccc1)c1ccccc1C(=O)Nc1cc(OC)ccc1OC,-1.5%
18,COC(=O)[C@]12C[C@H](CC(=O)NCc3ccccc3)C(=O)N(CCc3ccc(OC)c(OC)c3)C1=C[C@H](C(C)(C)C)O[C@@H]2C,-1.11%
19,COc1c(Br)cc2c(C)c(C(=O)N3CCOCC3)oc2c1Br,-2.82%
20,COc1ccc(-n2c(SCC(=O)Nc3ccc4cn[nH]c4c3)nnc2-c2cccnc2)cc1,-1.98%
21,O=C(NC(=S)Nc1ncccn1)c1ccccc1Br,21.4% (active)
22,CCc1ccc(NC(=O)C(C)OC(=O)/C=C/c2cccc([N+](=O)[O-])c2)cc1 (centres undefined),-0.43%
23,O=C(c1ncn2c1c(=O)[nH]c1ccccc12)N1CCc2ccccc2C1,-1.56%
24,COc1cc(C2C(C#N)=C(C)NC3=C2C(=O)CC(C)(C)C3)ccc1O (centres undefined),-0.43%

row,Structure (SMILES),inhibition
1,O=C(CSc1nc2nccnc2c(=O)n1Cc1cccs1)Nc1ccccc1F,5%
2,CC(=O)NC1C(Oc2ccc(C=O)cc2)OC(COC(C)=O)C(OC(C)=O)C1OC(C)=O (centres undefined),-2.72%
3,O=[N+]([O-])/C=C/c1ccc2c(ccn2Cc2ccccc2)c1,24.4% (active)
4,COc1cccc(/C=C2\CC3(OC(C)=O)CCCN2C3)c1 (centres undefined),-1.33%
5,CC(=O)c1cc(-c2ccc3ccccc3c2)c(=O)n2c1CCC2,0.08%
6,O=C(O)c1c(NC(=O)N2CCCC2)sc2c1CCCC2,4.25%
7,C=CCN(C(=O)[C@@H](CCCC)[C@@H](O)c1ccc(Cl)cc1)c1ccccc1,-0.47%
8,C[C@H](C(=O)N(C)c1ccccc1)[C@@H](O)c1ccc2ccccc2c1,6.67%
9,Cc1cccc(-n2c(N)c(C(=O)N3CCN(C)CC3)sc2=S)c1,78.2% (active)
10,CCCn1c(N)c(C(=O)CSc2nnc(-c3cccnc3)n2-c2ccc(C)cc2C)c(=O)[nH]c1=O,-1.38%
11,O=C(Nc1cccc(F)c1)c1cc(-c2ccco2)nc2ccccc12,30.3% (active)
12,O=C1c2ccccc2C(=O)N1CCC(c1ccccc1)c1ccco1 (centres undefined),8.33%
13,COCCN(C(=O)c1ccco1)c1nnc(-c2ccc(OC)cc2)s1,1.28%
14,Nc1ccccc1C(=O)NC1CCCCNC1=O (centres undefined),-3.31%
15,O=C1OC(NC(=O)c2ccccc2)C(N2CCOCC2)=C1Cl (centres undefined),0.25%
16,Cc1ccc(C)c(S(=O)(=O)N(C)c2ccc(OC(=O)C3CCN(C(=O)c4ccc(F)cc4)CC3)cc2)c1,0.47%
17,O=C(CSc1nc2ccccc2s1)NN=Cc1ccc(O)cc1O,-0.64%
18,Cc1ccc(C(c2sc3nc(C)nn3c2O)N2CCN(c3ccccc3)CC2)cc1 (centres undefined),-1.11%
19,CCCn1nnnc1NCc1ccc(CC)cc1,1.58%
20,O=[N+]([O-])c1ccc(NC(=S)N2CCN(c3ccccn3)CC2)cc1,-0.91%
21,COC(=O)c1cc(S(=O)(=O)N2CCN(c3ccccc3C)CC2)cn1C,-0.8%
22,O=C1CC[C@@H](COc2ccc3[nH]cc(-c4ccccc4)c3c2-c2ccccc2)N1,-0.73%
